Assay results from the supplement of paper PMC10037445.
Whole data set: some 2,900 compounds, median “IRF Lucia reporter activity, fold change vs agonist alone” near 0.9, cut for the highest 2% near 2.8. The full list was thinned out, with the highest values kept by preference.

Experiments:
RAW-Dual [1] = assay: IRF Lucia reporter activity, fold change vs agonist alone; cytotoxicity flag (confluency mask): not cytotoxic; higher = enhanced IRF activity
Summary of the method: (§1)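 Library stock was pin-tooled at 50 nL into 384-well plates of RAW-Dual macrophages (50,000 cells/well, DMEM), followed 1 h later by a PRR agonist, and the cells were kept at 37 °C, 5% CO2. Supernatant collected after 20 hours was read for IRF by QuantiLuc luminescence and for NF-κB by QuantiBlue absorbance at 620 nm. Reporter activity is fold change over agonist-alone wells, and a well counted as cytotoxic when its IncuCyte confluency was below 70% of agonist controls in both mask sets.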

RAW-Dual [2] = assay: IRF Lucia reporter activity, fold change vs agonist alone; cytotoxicity flag (confluency mask): cytotoxic (confluency <70% of control); higher = enhanced IRF activity
Summary of the method: as §1

RAW-Dual [3] = assay: IRF Lucia reporter activity, fold change vs agonist alone; higher = enhanced IRF activity; conditions: library stock concentration (final ~1000-fold dilution): 10 mM, agonist: MPLA (TLR4) […]
Summary of the method: as §1

[4] = agonist: 3'3'-cGAMP (STING) 10 ug/mL
[5] = cytotoxicity flag (confluency mask): not cytotoxic

## Cc1nc(Nc2ncc(C(=O)Nc3c(C)cccc3Cl)s2)cc(N2CCN(CCO)CC2)n1.Cl (library stock concentration (final ~1000-fold dilution): 10 mM)
RAW-Dual [1]; [4]
  IRF Lucia reporter activity: 0.0778
RAW-Dual [1]; agonist: LPS (TLR4) 0.1 ug/mL
  IRF Lucia reporter activity: 1.07

## C=C1CCN(C(C)C(O)(Cn2cncn2)c2ccc(F)cc2F)CC1 (stereo not given) (library stock concentration (final ~1000-fold dilution): 10 mM)
RAW-Dual [2]; [4]
  IRF Lucia reporter activity: 1.25
RAW-Dual [2]; agonist: LPS (TLR4) 0.1 ug/mL
  IRF Lucia reporter activity: 2.38

## C=C1CCN(C(C)C(O)(Cn2cncn2)c2ccc(F)cc2F)CC1 (stereo not given)
RAW-Dual [3]; cytotoxicity flag (confluency mask): cytotoxic (confluency <70% of control)
  IRF Lucia reporter activity: 2.14

## CC(C)(C)NC(=O)c1cncn1C1CCN(c2ccc(-c3nnc(C(F)(F)F)o3)cn2)CC1 (library stock concentration (final ~1000-fold dilution): 10 mM)
RAW-Dual [1]; [4]
  IRF Lucia reporter activity: 1.33
RAW-Dual [1]; agonist: LPS (TLR4) 0.1 ug/mL
  IRF Lucia reporter activity: 3.77

## CC(C)CC(NC(=O)CNC(=O)c1cc(Cl)ccc1Cl)B(O)O (stereo not given) (library stock concentration (final ~1000-fold dilution): 10 mM)
RAW-Dual [1]; [4]
  IRF Lucia reporter activity: 1
RAW-Dual [1]; agonist: LPS (TLR4) 0.1 ug/mL
  IRF Lucia reporter activity: 1.16

## CC(C)CC(NC(=O)CNC(=O)c1cc(Cl)ccc1Cl)B(O)O (stereo not given)
RAW-Dual [3]; [5]
  IRF Lucia reporter activity: 1.08

## COc1ccc2c(OC3CC4C(=O)NC5(C(=O)NS(=O)(=O)C6CC6)CC5/C=C\CCCCN(C)C(=O)C4C3)cc(-c3nc(C(C)C)cs3)nc2c1C (stereo not given)
RAW-Dual [3]; [5]
  IRF Lucia reporter activity: 1.05

## COc1ccc2c(OC3CC4C(=O)NC5(C(=O)NS(=O)(=O)C6CC6)CC5/C=C\CCCCN(C)C(=O)C4C3)cc(-c3nc(C(C)C)cs3)nc2c1C (stereo not given) (library stock concentration (final ~1000-fold dilution): 10 mM)
RAW-Dual [1]; [4]
  IRF Lucia reporter activity: 1.04
RAW-Dual [1]; agonist: LPS (TLR4) 0.1 ug/mL
  IRF Lucia reporter activity: 1.18

## Cc1ccc(/C(=C\CN2CCCC2)c2ccccn2)cc1.Cl.O (library stock concentration (final ~1000-fold dilution): 10 mM)
RAW-Dual [1]; [4]
  IRF Lucia reporter activity: 0.877
RAW-Dual [1]; agonist: LPS (TLR4) 0.1 ug/mL
  IRF Lucia reporter activity: 0.728

## Cc1ccc(/C(=C\CN2CCCC2)c2ccccn2)cc1.Cl.O
RAW-Dual [3]; [5]
  IRF Lucia reporter activity: 1.09

## CC(C)(O)c1cc(Nc2cc(Oc3cn(C4CC4)nc3C3CCOCC3)ccn2)ccn1 (library stock concentration (final ~1000-fold dilution): 10 mM)
RAW-Dual [1]; [4]
  IRF Lucia reporter activity: 1.14
RAW-Dual [1]; agonist: LPS (TLR4) 0.1 ug/mL
  IRF Lucia reporter activity: 1.53

## NC1CCCN(c2c(/C=C3\SC(=O)NC3=O)cccc2-c2ccccc2)C1 (stereo not given) (library stock concentration (final ~1000-fold dilution): 10 mM)
RAW-Dual [1]; [4]
  IRF Lucia reporter activity: 0.968
RAW-Dual [1]; agonist: LPS (TLR4) 0.1 ug/mL
  IRF Lucia reporter activity: 1.16

## NC1CCCN(c2c(/C=C3\SC(=O)NC3=O)cccc2-c2ccccc2)C1 (stereo not given)
RAW-Dual [3]; [5]
  IRF Lucia reporter activity: 1.1

## CS(=O)(=O)CCNCc1ccc(-c2ccc3ncnc(Nc4ccc(OCc5cccc(F)c5)c(Cl)c4)c3c2)o1.Cc1ccc(S(=O)(=O)O)cc1.Cc1ccc(S(=O)(=O)O)cc1 (library stock concentration (final ~1000-fold dilution): 10 mM)
RAW-Dual [1]; [4]
  IRF Lucia reporter activity: 0.264
RAW-Dual [1]; agonist: LPS (TLR4) 0.1 ug/mL
  IRF Lucia reporter activity: 3.36

## CS(=O)(=O)CCNCc1ccc(-c2ccc3ncnc(Nc4ccc(OCc5cccc(F)c5)c(Cl)c4)c3c2)o1
RAW-Dual [3]; [5]
  IRF Lucia reporter activity: 1.6

## CS(=O)(=O)CCNCc1ccc(-c2ccc3ncnc(Nc4ccc(OCc5cccc(F)c5)c(Cl)c4)c3c2)o1.Cc1ccc(S(=O)(=O)O)cc1.Cc1ccc(S(=O)(=O)O)cc1.O (library stock concentration (final ~1000-fold dilution): 10 mM)
RAW-Dual [1]; [4]
  IRF Lucia reporter activity: 0.259
RAW-Dual [1]; agonist: LPS (TLR4) 0.1 ug/mL
  IRF Lucia reporter activity: 2.46

## CS(=O)(=O)CCNCc1ccc(-c2ccc3ncnc(Nc4ccc(OCc5cccc(F)c5)c(Cl)c4)c3c2)o1.Cc1ccc(S(=O)(=O)O)cc1.Cc1ccc(S(=O)(=O)O)cc1.O
RAW-Dual [3]; [5]
  IRF Lucia reporter activity: 1.8

## CS(=O)(=O)CCNCc1ccc(-c2ccc3ncnc(Nc4ccc(OCc5cccc(F)c5)c(Cl)c4)c3c2)o1.Cc1ccc(S(=O)(=O)O)cc1.Cc1ccc(S(=O)(=O)O)cc1
RAW-Dual [3]; [5]
  IRF Lucia reporter activity: 1.28

## CS(=O)(=O)CCNCc1ccc(-c2ccc3ncnc(Nc4ccc(OCc5cccc(F)c5)c(Cl)c4)c3c2)o1 (library stock concentration (final ~1000-fold dilution): 10 mM)
RAW-Dual [1]; [4]
  IRF Lucia reporter activity: 0.277
RAW-Dual [1]; agonist: LPS (TLR4) 0.1 ug/mL
  IRF Lucia reporter activity: 1.43
